# Experimental data as given in paper PMC7862700, “An all-to-all approach to the identification of sequence-specific readers for epigenetic DNA modifications on cytosine”.
# What was measured:
# Experiment in all cases: DAPPL (digital affinity profiling via proximity ligation, sequencing); 10 mM Tris-HCl pH 7.5, 50 mM NaCl, 1 mM DTT, 4% glycerol, room temperature, 30 min; GST-TFs on glutathione beads, 16-mer random dsDNA library, 0.1% formaldehyde crosslink after washing; high values mean tight binding
# [1] = molecular target: T1, FLI1 (Homo sapiens, UniProt Q01543 1-452); details: protein: recombinant; tags: N-terminal GST; dsDNA, one strand shown
# T1 sequence: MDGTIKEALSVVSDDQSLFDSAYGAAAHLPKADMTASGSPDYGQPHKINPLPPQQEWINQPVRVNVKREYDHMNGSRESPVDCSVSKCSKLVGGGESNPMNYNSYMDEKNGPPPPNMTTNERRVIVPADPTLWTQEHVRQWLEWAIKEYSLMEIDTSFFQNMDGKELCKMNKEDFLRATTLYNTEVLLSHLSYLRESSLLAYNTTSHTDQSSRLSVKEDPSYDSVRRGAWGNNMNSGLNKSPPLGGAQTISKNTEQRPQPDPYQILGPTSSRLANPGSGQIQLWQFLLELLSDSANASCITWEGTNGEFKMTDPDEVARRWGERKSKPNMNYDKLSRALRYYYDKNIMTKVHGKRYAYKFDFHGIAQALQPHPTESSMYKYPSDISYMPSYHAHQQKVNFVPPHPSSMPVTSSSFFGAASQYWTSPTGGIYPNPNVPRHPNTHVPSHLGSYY
# Outline: (§1)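 After expression in yeast as GST fusions, human transcription factors were bound to glutathione beads, DNA-barcoded and mixed with a tag-only sample. The pools were incubated with 200 nmole of a 16-mer random double-stranded DNA library in Tris/NaCl/DTT/glycerol buffer (30 min, room temperature), washed and crosslinked with 0.1% formaldehyde. Proximity ligation with BsaI/T4 ligase ran for 1 h at 37 °C, before PCR amplification and sequencing on an Illumina NextSeq500. Binding signal is a hexamer's read frequency for a factor divided by its frequency for the tag-only sample.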
# [2] = molecular target: T2, ELK1 (Homo sapiens, UniProt P19419 1-428); details: protein: recombinant; tags: N-terminal GST; dsDNA, one strand shown
# T2 sequence: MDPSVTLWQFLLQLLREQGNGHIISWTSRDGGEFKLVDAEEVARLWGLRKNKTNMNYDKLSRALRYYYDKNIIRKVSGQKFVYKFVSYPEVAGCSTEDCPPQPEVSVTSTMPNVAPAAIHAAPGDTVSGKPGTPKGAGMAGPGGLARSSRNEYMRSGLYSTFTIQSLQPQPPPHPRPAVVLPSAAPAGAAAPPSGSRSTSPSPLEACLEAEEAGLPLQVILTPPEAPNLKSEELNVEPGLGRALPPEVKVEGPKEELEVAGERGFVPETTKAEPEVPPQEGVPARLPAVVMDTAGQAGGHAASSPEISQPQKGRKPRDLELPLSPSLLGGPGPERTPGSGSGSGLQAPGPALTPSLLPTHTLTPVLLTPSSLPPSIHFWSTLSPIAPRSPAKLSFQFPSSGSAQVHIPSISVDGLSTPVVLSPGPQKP
# Outline: as §1
# [3] = molecular target: T3, GABPA (Homo sapiens, UniProt Q06546 1-454); details: protein: recombinant; tags: N-terminal GST; dsDNA, one strand shown
# T3 sequence: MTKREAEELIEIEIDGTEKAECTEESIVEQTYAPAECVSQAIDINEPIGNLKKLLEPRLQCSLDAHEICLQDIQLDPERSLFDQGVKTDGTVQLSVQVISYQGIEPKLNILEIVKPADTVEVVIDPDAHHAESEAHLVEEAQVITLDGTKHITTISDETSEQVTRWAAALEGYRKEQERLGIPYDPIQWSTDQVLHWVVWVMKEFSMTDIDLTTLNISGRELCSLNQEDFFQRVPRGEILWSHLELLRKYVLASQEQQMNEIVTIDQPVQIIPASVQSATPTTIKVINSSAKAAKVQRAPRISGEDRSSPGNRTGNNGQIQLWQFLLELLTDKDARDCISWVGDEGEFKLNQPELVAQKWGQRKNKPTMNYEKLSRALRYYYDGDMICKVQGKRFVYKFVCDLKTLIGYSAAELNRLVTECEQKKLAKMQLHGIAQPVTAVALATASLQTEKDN
# Outline: as §1
# [4] = molecular target: T4, ERG (Homo sapiens, UniProt P11308 1-479); details: protein: recombinant; tags: N-terminal GST; dsDNA, one strand shown
# T4 sequence: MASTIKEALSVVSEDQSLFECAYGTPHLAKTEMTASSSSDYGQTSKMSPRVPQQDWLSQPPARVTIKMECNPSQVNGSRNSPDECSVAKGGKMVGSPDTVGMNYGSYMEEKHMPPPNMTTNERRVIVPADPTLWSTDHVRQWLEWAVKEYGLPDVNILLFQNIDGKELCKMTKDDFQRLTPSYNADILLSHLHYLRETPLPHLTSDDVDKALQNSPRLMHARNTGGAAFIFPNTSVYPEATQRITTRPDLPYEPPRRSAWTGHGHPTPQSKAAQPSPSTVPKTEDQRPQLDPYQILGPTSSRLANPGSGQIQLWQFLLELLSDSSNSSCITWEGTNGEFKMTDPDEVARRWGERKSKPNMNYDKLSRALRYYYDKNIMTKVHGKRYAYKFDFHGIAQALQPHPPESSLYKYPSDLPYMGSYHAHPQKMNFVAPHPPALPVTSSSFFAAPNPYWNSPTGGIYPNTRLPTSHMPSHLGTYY
# Outline: as §1
# [5] = molecular target: ELF1 (Homo sapiens, UniProt P32519 1-619); details: protein: recombinant; tags: N-terminal GST; dsDNA, one strand shown
# Sequence of ELF1 (P32519 whole entry): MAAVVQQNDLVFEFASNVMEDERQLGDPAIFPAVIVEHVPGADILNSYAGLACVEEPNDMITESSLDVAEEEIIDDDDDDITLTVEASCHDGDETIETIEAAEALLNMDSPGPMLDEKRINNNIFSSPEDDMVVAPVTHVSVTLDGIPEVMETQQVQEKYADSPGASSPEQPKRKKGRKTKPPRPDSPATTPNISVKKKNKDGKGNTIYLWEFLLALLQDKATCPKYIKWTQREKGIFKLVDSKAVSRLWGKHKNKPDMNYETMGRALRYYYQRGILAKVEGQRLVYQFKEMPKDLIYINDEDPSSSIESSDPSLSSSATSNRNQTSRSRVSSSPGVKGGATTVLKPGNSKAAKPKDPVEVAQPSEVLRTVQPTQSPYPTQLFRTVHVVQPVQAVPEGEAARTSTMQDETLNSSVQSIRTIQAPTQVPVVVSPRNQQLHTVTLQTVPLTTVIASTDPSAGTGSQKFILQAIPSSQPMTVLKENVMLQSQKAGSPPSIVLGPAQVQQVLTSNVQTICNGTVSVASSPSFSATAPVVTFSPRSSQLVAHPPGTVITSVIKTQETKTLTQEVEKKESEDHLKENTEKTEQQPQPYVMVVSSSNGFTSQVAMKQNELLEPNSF
# Outline: as §1
# [6] = molecular target: T5, EHF (Homo sapiens, UniProt Q9NZC4 1-300); details: protein: recombinant; tags: N-terminal GST; dsDNA, one strand shown
# T5 sequence: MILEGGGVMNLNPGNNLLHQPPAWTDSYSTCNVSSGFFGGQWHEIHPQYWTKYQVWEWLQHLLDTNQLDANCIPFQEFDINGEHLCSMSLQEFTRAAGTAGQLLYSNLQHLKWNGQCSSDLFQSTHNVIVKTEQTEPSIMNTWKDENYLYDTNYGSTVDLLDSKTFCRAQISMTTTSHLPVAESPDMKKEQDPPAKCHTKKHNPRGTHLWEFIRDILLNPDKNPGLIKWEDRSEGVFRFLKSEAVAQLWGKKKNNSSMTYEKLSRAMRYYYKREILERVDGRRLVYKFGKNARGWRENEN
# Outline: as §1
# [7] = molecular target: SPI1 (Homo sapiens, UniProt P17947 1-270); details: protein: recombinant; tags: N-terminal GST; dsDNA, one strand shown
# Outline: as §1
# [8] = molecular target: SPIB (Homo sapiens, UniProt Q01892 1-262); details: protein: recombinant; tags: N-terminal GST; dsDNA, one strand shown
# Sequence of SPIB (Q01892 whole entry): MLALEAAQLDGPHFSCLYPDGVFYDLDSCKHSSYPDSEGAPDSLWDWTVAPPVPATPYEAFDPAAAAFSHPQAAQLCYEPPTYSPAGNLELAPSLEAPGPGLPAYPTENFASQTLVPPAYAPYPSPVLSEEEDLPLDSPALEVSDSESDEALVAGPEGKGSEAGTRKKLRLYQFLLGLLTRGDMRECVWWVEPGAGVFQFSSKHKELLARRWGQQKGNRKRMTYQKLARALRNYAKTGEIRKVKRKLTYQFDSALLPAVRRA
# Outline: as §1
# [9] = molecular target: T6, ELK3 (Homo sapiens, UniProt P41970 1-407); details: protein: recombinant; tags: N-terminal GST; dsDNA, one strand shown
# T6 sequence: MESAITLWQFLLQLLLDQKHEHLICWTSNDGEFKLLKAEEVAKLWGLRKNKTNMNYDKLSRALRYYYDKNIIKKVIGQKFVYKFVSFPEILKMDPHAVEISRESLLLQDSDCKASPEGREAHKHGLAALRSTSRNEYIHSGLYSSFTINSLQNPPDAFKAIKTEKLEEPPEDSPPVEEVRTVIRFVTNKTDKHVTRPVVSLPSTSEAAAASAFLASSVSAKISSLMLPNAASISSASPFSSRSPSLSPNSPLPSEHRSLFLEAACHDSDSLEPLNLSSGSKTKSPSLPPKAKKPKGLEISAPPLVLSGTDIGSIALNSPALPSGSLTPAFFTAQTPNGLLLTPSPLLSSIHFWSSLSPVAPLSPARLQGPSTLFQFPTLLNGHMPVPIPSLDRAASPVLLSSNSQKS
# Outline: as §1
# [10] = molecular target: T7, FEV (Homo sapiens, UniProt Q99581 1-238); details: protein: recombinant; tags: N-terminal GST; dsDNA, one strand shown
# T7 sequence: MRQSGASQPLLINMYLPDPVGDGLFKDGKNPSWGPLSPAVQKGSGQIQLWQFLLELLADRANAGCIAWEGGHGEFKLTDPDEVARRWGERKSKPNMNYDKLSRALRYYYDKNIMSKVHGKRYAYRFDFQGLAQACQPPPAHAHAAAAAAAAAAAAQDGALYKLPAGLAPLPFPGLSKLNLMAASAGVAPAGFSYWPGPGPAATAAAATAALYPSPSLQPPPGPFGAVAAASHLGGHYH
# Outline: as §1
# [11] = molecular target: ETV5 (Homo sapiens, UniProt P41161 1-510); details: protein: recombinant; tags: N-terminal GST; dsDNA, one strand shown
# Sequence of ETV5 (P41161 whole entry): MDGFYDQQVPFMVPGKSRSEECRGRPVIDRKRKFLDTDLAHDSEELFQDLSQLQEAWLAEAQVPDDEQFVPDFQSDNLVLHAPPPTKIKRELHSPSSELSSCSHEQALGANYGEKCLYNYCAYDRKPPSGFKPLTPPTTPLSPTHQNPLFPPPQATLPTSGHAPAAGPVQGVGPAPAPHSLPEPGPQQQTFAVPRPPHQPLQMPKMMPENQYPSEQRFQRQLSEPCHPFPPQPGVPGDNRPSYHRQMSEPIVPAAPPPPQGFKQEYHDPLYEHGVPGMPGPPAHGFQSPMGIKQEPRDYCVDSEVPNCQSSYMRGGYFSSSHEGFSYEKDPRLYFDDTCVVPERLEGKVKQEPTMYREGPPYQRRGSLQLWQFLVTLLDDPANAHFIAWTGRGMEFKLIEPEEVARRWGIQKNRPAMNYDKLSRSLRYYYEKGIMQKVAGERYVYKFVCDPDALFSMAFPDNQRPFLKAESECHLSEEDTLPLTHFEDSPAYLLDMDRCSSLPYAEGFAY
# Outline: as §1
# [12] = molecular target: HSF1 (Homo sapiens, UniProt Q00613 1-529); details: protein: recombinant; tags: N-terminal GST; chain copies: 3; dsDNA, one strand shown
# Sequence of HSF1 (Q00613 whole entry): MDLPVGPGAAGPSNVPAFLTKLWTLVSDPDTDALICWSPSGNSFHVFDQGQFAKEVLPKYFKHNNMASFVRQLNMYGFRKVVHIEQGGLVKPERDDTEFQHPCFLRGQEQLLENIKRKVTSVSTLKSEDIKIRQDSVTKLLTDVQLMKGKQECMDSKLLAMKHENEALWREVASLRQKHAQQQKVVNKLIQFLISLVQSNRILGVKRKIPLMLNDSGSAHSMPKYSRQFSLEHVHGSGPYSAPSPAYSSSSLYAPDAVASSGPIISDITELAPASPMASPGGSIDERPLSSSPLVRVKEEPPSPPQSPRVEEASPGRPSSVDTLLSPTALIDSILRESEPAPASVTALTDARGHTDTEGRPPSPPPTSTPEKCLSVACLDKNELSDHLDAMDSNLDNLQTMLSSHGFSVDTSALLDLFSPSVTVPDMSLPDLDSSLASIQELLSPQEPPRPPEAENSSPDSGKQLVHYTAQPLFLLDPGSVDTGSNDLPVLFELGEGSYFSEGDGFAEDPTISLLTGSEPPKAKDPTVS
# Outline: as §1
# [13] = molecular target: T8, SPIC (Homo sapiens, UniProt Q8N5J4 1-248); details: protein: recombinant; tags: N-terminal GST; dsDNA, one strand shown
# T8 sequence: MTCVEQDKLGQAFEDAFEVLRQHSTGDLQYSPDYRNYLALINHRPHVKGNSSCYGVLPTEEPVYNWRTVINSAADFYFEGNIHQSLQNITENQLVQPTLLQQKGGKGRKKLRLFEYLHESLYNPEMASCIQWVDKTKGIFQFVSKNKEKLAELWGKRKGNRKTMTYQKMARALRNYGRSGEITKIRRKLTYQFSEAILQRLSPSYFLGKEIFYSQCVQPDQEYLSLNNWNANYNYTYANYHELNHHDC
# Outline: as §1
# [14] = molecular target: ELF4 (Homo sapiens, UniProt Q99607 1-663); details: protein: recombinant; tags: N-terminal GST; dsDNA, one strand shown
# Sequence of ELF4 (Q99607 whole entry): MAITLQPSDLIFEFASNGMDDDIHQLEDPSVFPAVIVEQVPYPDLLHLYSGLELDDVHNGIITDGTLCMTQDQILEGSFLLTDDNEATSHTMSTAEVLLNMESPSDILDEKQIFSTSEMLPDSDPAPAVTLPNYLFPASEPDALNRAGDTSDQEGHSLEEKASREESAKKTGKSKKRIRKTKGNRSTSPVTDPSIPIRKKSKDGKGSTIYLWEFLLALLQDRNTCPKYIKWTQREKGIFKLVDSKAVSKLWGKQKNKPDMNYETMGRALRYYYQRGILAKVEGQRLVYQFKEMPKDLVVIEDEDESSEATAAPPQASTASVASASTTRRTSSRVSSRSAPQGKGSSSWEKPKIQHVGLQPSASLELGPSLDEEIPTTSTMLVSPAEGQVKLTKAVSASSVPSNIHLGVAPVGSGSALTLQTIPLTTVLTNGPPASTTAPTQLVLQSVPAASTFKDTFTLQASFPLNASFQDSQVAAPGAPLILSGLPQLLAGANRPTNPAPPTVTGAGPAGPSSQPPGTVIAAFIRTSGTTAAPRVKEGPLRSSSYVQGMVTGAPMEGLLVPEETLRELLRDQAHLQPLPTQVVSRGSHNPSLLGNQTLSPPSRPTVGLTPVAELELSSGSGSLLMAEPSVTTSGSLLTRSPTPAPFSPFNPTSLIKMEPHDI
# Outline: as §1
# [15] = molecular target: T9, ELK4 (Homo sapiens, UniProt P28324-2 1-405); details: protein: recombinant; tags: N-terminal GST; dsDNA, one strand shown
# T9 sequence: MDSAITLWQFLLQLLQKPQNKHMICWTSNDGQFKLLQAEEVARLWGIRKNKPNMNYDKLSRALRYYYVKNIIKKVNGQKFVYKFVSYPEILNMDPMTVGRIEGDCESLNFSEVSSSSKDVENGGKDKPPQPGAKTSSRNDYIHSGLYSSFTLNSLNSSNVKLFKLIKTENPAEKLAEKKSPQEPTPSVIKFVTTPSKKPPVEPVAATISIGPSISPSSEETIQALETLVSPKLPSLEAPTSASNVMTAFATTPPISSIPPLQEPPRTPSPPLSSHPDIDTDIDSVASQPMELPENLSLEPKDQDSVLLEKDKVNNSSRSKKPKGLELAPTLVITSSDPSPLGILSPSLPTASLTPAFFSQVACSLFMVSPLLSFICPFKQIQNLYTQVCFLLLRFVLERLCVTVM
# Outline: as §1
# [16] = molecular target: T10, ETV2 (Homo sapiens, UniProt O00321 1-342); details: protein: recombinant; tags: N-terminal GST; dsDNA, one strand shown
# T10 sequence: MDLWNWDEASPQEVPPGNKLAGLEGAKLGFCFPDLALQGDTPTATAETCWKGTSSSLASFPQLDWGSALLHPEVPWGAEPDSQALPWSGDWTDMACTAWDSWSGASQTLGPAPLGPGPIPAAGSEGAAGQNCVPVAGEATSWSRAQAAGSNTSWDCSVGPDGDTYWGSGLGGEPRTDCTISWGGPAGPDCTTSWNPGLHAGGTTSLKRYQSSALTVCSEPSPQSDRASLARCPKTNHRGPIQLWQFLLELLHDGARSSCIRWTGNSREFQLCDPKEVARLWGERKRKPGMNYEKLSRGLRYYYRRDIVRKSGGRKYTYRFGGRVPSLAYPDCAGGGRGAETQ
# Outline: as §1
# [17] = molecular target: T11, ELF3 (Homo sapiens, UniProt P78545 1-371); details: protein: recombinant; tags: N-terminal GST; dsDNA, one strand shown
# T11 sequence: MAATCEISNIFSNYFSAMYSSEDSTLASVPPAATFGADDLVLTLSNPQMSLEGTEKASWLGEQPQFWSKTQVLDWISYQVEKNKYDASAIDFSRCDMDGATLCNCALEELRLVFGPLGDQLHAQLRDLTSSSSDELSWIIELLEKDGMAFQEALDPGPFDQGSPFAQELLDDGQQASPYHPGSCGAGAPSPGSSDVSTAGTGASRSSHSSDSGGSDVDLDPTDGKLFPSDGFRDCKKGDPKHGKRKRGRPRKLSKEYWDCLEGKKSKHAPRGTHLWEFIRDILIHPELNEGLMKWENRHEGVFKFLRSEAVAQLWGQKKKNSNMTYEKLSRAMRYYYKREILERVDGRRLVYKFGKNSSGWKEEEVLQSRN
# Outline: as §1
# [18] = molecular target: CRX (Homo sapiens, UniProt O43186 1-299); details: protein: recombinant; tags: N-terminal GST; dsDNA, one strand shown
# Sequence of CRX (O43186 whole entry): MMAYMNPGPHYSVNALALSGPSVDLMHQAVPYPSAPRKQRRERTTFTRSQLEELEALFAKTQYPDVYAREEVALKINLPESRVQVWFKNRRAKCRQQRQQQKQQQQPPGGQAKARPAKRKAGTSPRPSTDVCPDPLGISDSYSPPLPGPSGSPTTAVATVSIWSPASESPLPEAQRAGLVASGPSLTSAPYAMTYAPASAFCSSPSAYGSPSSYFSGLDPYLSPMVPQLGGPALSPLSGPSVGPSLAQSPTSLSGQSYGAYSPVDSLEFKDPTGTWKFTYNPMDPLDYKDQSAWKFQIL
# Outline: as §1
# [19] = molecular target: ETV1 (Homo sapiens, UniProt P50549 1-477); details: protein: recombinant; tags: N-terminal GST; dsDNA, one strand shown
# Sequence of ETV1 (P50549 whole entry): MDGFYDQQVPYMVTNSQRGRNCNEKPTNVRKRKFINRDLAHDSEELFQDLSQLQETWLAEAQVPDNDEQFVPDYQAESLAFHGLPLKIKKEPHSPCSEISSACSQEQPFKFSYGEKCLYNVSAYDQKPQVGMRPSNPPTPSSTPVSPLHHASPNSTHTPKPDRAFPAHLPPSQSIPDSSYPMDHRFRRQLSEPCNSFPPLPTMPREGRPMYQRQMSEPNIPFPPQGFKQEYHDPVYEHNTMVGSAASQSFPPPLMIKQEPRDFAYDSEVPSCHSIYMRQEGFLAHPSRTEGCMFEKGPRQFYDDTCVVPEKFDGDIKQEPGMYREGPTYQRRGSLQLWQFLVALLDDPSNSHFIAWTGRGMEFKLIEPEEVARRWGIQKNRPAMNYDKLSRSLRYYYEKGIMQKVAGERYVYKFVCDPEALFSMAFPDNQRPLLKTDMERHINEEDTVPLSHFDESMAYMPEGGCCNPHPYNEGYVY
# Outline: as §1
sequence,measurement,setting,value
CTTACC,binding signal,[1],"1.21 fold enrichment (6-mer frequency, TF over GST control)"
same,binding signal,[2],"1.22 fold enrichment (6-mer frequency, TF over GST control)"
same,binding signal,[3],"1.26 fold enrichment (6-mer frequency, TF over GST control)"
same,binding signal,[4],"1.24 fold enrichment (6-mer frequency, TF over GST control)"
same,binding signal,[5],"1.24 fold enrichment (6-mer frequency, TF over GST control)"
same,binding signal,[6],"1.17 fold enrichment (6-mer frequency, TF over GST control)"
same,binding signal,[7],"1.34 fold enrichment (6-mer frequency, TF over GST control)"
same,binding signal,[8],"1.32 fold enrichment (6-mer frequency, TF over GST control)"
same,binding signal,[9],"1.26 fold enrichment (6-mer frequency, TF over GST control)"
same,binding signal,[10],"1.25 fold enrichment (6-mer frequency, TF over GST control)"
same,binding signal,[11],"1.21 fold enrichment (6-mer frequency, TF over GST control)"
same,binding signal,[12],"1.26 fold enrichment (6-mer frequency, TF over GST control)"
same,binding signal,[13],"1.34 fold enrichment (6-mer frequency, TF over GST control)"
same,binding signal,[14],"1.25 fold enrichment (6-mer frequency, TF over GST control)"
same,binding signal,[15],"1.27 fold enrichment (6-mer frequency, TF over GST control)"
same,binding signal,[16],"1.27 fold enrichment (6-mer frequency, TF over GST control)"
same,binding signal,[17],"1.27 fold enrichment (6-mer frequency, TF over GST control)"
same,binding signal,[18],"1.58 fold enrichment (6-mer frequency, TF over GST control)"
same,binding signal,[19],"1.28 fold enrichment (6-mer frequency, TF over GST control)"
